Screening results from PubChem BioAssay.
PriA SSB inh: blocks PriA binding to SSB C-terminal tail. AlphaScreen SSBct-PriA binding, biotinylated peptide. inhibition, % at 33 µM. 430,000 compounds, 0.6% hits. AID 1272365; in the data active means inhibition mostly above about 37%, no sharp cut-off; inactive means mostly below about 20%
RN4220 kill: S. aureus RN4220 growth inhibition. AID 1259311. OD600, 16 h. 330,000 compounds, 0.33% hits. inhibition, % (no concentration beside the values); in the data active means inhibition above about 85%
ugtP null kill: growth inhibition of S. aureus ugtP deletion strain; growth inhibition, % (concentration not given with the values); AID 1259309; S. aureus RN4220 ugtP deletion, OD600 growth, 16 h; 330,000 compounds, 0.54% hits; in the data active means growth inhibition above about 68%
Large screens that a line does not name were inactive. An excerpt weighted towards active compounds, which were near 1% of everything screened.

Cc1nn(C2CCS(=O)(=O)C2)c(C)c1N1CCN(S(=O)(=O)c2c(C)noc2C)CC1 (stereo not drawn)	none (no result: RN4220 kill, ugtP null kill)
COc1ccc(-c2nc(C#N)c(N3CCCCC3)o2)cc1	PriA SSB inh 49.7
Cc1nc(-c2ccc(S(=O)(=O)Nc3ccc(Br)cc3Cl)s2)cs1	RN4220 kill 96.2
C=CCNC(=O)C(=O)Nc1ccccc1	none (no result: RN4220 kill, ugtP null kill)
CCCN1CCCc2cc(CCNC(=O)c3cccc(Cl)c3)ccc21	none (no result: RN4220 kill, ugtP null kill)
Cc1cc(Nc2ccc(Cl)cc2)c2c([N+](=O)[O-])ccc(C)c2n1	none (no result: RN4220 kill, ugtP null kill)
Cc1ccc(C(=O)ON=Cc2ccc(N3CCOCC3)c([N+](=O)[O-])c2)cc1	none
CCOC(=O)c1cnc(Cc2ccccc2)[nH]c1=O	none
CCOc1ccccc1C(=O)Nc1cc(-c2cn3nc(OC)ccc3n2)ccc1OC	none (no result: RN4220 kill, ugtP null kill)
O=C(CCC(=O)Nc1ccc(Cl)cc1Cl)NN=Cc1ccc([N+](=O)[O-])o1	RN4220 kill 96.0, ugtP null kill 100.0
Cc1ccc(NC2=CC(=NS(=O)(=O)c3cccs3)c3ccccc3C2=O)cc1C	none
COC(=O)c1ccc(C(=O)NCCn2ccc(C(F)(F)F)n2)cc1	none (no result: RN4220 kill, ugtP null kill)
CCOc1ccc(-c2noc([C@H]3CCCN(S(=O)(=O)c4ccc(C)cc4)C3)n2)cc1	none (no result: RN4220 kill, ugtP null kill)
CCOC(=O)c1cnc(-n2[nH]c(C)c(Cc3ccccc3)c2=O)[nH]c1=O	PriA SSB inh 83.7
CCCN1CCCc2cc(CCNC(=O)c3cc(OC)cc(OC)c3)ccc21	none (no result: RN4220 kill, ugtP null kill)
O=C(COc1cccc(C(F)(F)F)c1)NCCCn1nc(-c2ccncc2)ccc1=O	none (no result: RN4220 kill, ugtP null kill)
Cc1[nH]n(C2=NCCS2)c(=O)c1N=Nc1cccc(C(F)(F)F)c1	RN4220 kill 99.4, ugtP null kill 99.2
O=C(NCc1nc(-c2ccc(C(F)(F)F)cc2)no1)Nc1cc(Cl)cc(Cl)c1	RN4220 kill 100.5, ugtP null kill 99.5
FC(F)Sc1ccc(NC(=S)NC2CCCCC2)cc1	none
CN1CCN(CCC(=O)O)CC1	none (no result: RN4220 kill, ugtP null kill)
O=[N+]([O-])c1cnccc1Nc1cccc(F)c1	none
Cn1cccc1C=NNC(=O)C1COc2ccccc2O1 (stereo not drawn)	none
Cc1ccccc1NC(=S)NN=Cc1ccc(O)cc1O	PriA SSB inh 49.9
COc1ccc(-c2cc3ccccc3n2CC(O)CN2CCC(C)CC2)cc1 (stereo not drawn)	none
CCc1ccc(C2=NN(C(=O)c3ccccc3)C(c3cccs3)C2)cc1 (stereo not drawn)	none (no result: RN4220 kill, ugtP null kill)
COc1ccc(-c2nc(C#N)c(N3CCC(C)CC3)o2)cc1	none
CC1CCCN(C(=O)c2ccc3c(c2NCCO)C(=O)c2ccccc2C3=O)C1 (stereo not drawn)	PriA SSB inh 64
O=S(=O)(c1cc(Cl)ccc1Cl)N1CCN(c2ccc3nncn3n2)CC1	none (no result: RN4220 kill, ugtP null kill)
O=C(NCc1cccnc1)C(=O)Nc1ccc(Cl)c(N2CCCS2(=O)=O)c1	none (no result: RN4220 kill, ugtP null kill)
O=C(CSc1nccn1-c1ccccc1)NCc1ccc(F)cc1	none
O=[N+]([O-])c1ccccc1NCCOc1ccccc1	PriA SSB inh 38.6
CC(C)(C)CC(=O)Nc1nnc(C(F)(F)F)s1	none
CC(C)Oc1nc(-c2ccc(Cl)cc2)nc2ccccc12	none
O=[N+]([O-])c1ccccc1Nc1ccccc1[N+](=O)[O-]	none
N#Cc1nc(-c2ccc(OCc3ccc(Cl)cc3)cc2)oc1N1CCC(C(N)=O)CC1	none
O=C(Nc1nc2c(s1)CCCC2)[C@@H]1COCC(=O)N1Cc1cccs1	none (no result: RN4220 kill, ugtP null kill)
COc1ccc(CCC(=O)NCCSc2ncc(-c3ccc(OC)cc3)[nH]2)cc1	PriA SSB inh 38.0 (no result: RN4220 kill, ugtP null kill)
O=C(Cc1ccc(-c2ccccc2)cc1)NCC1(O)CCOCC1	none (no result: RN4220 kill, ugtP null kill)
Cc1cc(F)ccc1S(=O)(=O)N1CCCC[C@@H]1CCNC(=O)C(=O)NCCc1ccco1	none (no result: RN4220 kill, ugtP null kill)
Cc1nc(-c2ccccc2NC(=O)c2sc(-n3cccc3)nc2C)cs1	none (no result: RN4220 kill, ugtP null kill)
CN1/C(=C/c2cccc[n+]2CCO)Sc2ccccc21	none
COc1ccc(-c2nnc(NC(=O)c3ccc(S(=O)(=O)N4CCCc5ccccc54)cc3)o2)cc1	RN4220 kill 98, ugtP null kill 100
N#Cc1c(N=Cc2ccco2)sc2c1CCC2	none
Cc1ccccc1N=C1NN=C(c2ccccc2F)CS1	PriA SSB inh 39.2
O=[N+]([O-])c1cc(CN2CCCC2)c2cccnc2c1O	PriA SSB inh 90.2 (no result: RN4220 kill, ugtP null kill)
CC1Cc2cc(C(O)=C3C(=O)C(=O)N(CCCN4CCOCC4)C3c3ccc(C(C)C)cc3)ccc2O1 (stereo not drawn)	none (no result: RN4220 kill, ugtP null kill)
COc1ccccc1-n1cnnc1SCc1csc(-c2ccccc2)n1	none
Cc1cc(C)c2c(N)c(C(=O)c3ccccc3)oc2n1	none
O=C(NCc1ccc(C(O)c2cccs2)s1)C(=O)Nc1cccnc1 (stereo not drawn)	none (no result: RN4220 kill, ugtP null kill)
COCc1cc(Sc2c(Cl)cccc2Cl)nc(-c2ccccc2)n1	ugtP null kill 85.5
Cc1c(-n2cc(C(=O)O)c(=O)c3cc(F)c(N4CCCC(O)C4)c(F)c32)c(=O)n(-c2ccccc2)n1C (stereo not drawn)	none
O=C(NC1CC(O)C(CO)C1)c1ccc(-n2cccc2)cc1 (stereo not drawn)	none (no result: RN4220 kill, ugtP null kill)
O=Cc1ccc(Sc2cccc3cccnc23)o1	PriA SSB inh 104.0 (no result: RN4220 kill, ugtP null kill)
O=C(c1ccccn1)N1CCN(C2CC2)C[C@@H]1Cc1ccccc1	none (no result: RN4220 kill, ugtP null kill)
